Outcome and AC50 data for eight molecules are collected here from PubChem BioAssay (EPA / NIEHS).

Activity calls are given as the source filed them. Rule for the calls: active = hit-call score of the fitted dose curve at least 0.9, where 1 is the maximum; inactive = score below 0.9.

Experiment [1] in a line: ATG_CRE_CIS: Attagene CIS-FACTORIAL HepG2 Assay for human cAMP Responsive Element (CRE) binding protein 3 (AID 2282926). Conditions: HepG2 CRE cis-reporter, Attagene multiplexed mRNA; actives raise or lower the signal. The gist of the method: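 Assay format: transient reporter transfection of HepG2, 24 h treatment, total RNA isolation with DNase I step. Reporter abundance read by fluorescence after PCR and capillary separation; DMSO-normalised gain or loss fitting.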

In experiment [2] the target is CCAAT/enhancer-binding protein beta (Homo sapiens) (UniProt P17676). The experiment can be described thus: ATG_C_EBP_CIS: Attagene CIS-FACTORIAL HepG2 Assay for human CCAAT/Enhancer Binding Protein (C/EBP) beta (AID 2282927). Conditions: HepG2 Attagene cis-factorial transcription factor reporter; actives raise or lower the signal. The gist of the method:
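Following a 24 h incubation with test chemical, transfected HepG2 cells yielded RNA whose reporter transcripts were quantified by RT-PCR and fluorescent capillary electrophoresis, with DMSO serving as baseline for bidirectional fitting.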

Experiment [3] is described as follows: ATG_CMV_CIS: Attagene CIS-FACTORIAL HepG2 Assay for human CMV (Internal Marker) (AID 2282928).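 Note: endpoint acts as a background internal control marker rather than a target.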 As to conditions: HepG2 CMV promoter reporter, transcription factor profiling; actives raise or lower the signal. An outline of the steps: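 Fluorescence intensity of RT-PCR-derived reporter fragments, resolved by capillary electrophoresis, gives the signal. HepG2 liver cells bearing transfected cis-element reporters were treated 24 h; activity in either direction was fit relative to DMSO-treated controls.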

A short description of experiment [4]: ATG_DR4_LXR_CIS: Attagene CIS-FACTORIAL HepG2 Assay for human Liver X Receptor (LXR), DR4 submotif (AID 2282929). As to conditions: HepG2 Attagene DR4 cis-reporter, mRNA transcription; actives raise or lower the signal. An outline of the steps:
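Cells were transfected with multiple reporter transcription units, exposed to chemicals for 24 hours, then lysed for RNA. Reporter mRNA induction was measured by RT-PCR with capillary electrophoresis detection and fitted in both directions relative to DMSO.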

Experiment [5] deals with Aryl hydrocarbon receptor (Homo sapiens) (UniProt P35869). The experiment can be described thus: ATG_Ahr_CIS: Attagene CIS-FACTORIAL HepG2 Assay for human Aryl Hydrocarbon Receptor (Ahr) (AID 2282930). Conditions: HepG2 AhR cis-factorial reporter transcription; actives raise or lower the signal. An outline of the steps:
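Values derive from bidirectional fitting against DMSO negative control. Underlying signal: cis-element reporter mRNA in transiently transfected HepG2, harvested 24 h post-dose and measured by RT-PCR plus capillary electrophoresis.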

Experiment [6] can be described thus: ATG_AP_1_CIS: Attagene CIS-FACTORIAL HepG2 Assay for human Activator Protein 1 (AP-1) (AID 2282931). Conditions: HepG2 Attagene cis-factorial AP-1 reporter mRNA; actives raise or lower the signal. An outline of the steps:
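Endogenous transcription-factor activity in human HepG2 liver cells is read through a cis-promoter reporter transcript, sampled 24 h after dosing. Detection uses RT-PCR with capillary electrophoresis; values come from bidirectional fitting relative to DMSO.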

The nature of experiment [7]: ATG_AP_2_CIS: Attagene CIS-FACTORIAL HepG2 Assay for human Activator Protein 2 (AP-2) (AID 2282932). As to conditions: HepG2 AP-2 cis-reporter, Attagene transcription factor profiling; actives raise or lower the signal. The gist of the method: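 Cells (HepG2) transfected with promoter-driven reporter constructs, treated 24 h. Total RNA reverse-transcribed, reporter cDNA PCR-amplified, FAM-labelled by primer extension, digested, resolved by capillary electrophoresis. Activity fitted both directions versus DMSO.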

Experiment [8] in a line: ATG_BRE_CIS: Attagene CIS-FACTORIAL HepG2 Assay for human Bone Morphogenetic Protein (BMP) Response Element (BRE) (AID 2282933). As to conditions: HepG2 BMP response element reporter, Attagene transcription factor profiling; actives raise or lower the signal. An outline of the steps:
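A HepG2 multiplex reporter system measured inducible reporter mRNA 24 h post-dosing. Detection: RT-PCR, 6-FAM primer extension, HpaI digestion, capillary electrophoresis. Activity fitted bidirectionally relative to DMSO.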

In experiment [9] the target is Retinoic acid receptor alpha (Homo sapiens) (UniProt P10276). The experiment can be described thus: ATG_DR5_RAR_CIS: Attagene CIS-FACTORIAL HepG2 Assay for human Retinoic Acid Receptor Alpha (RARE), DR5 submotif (AID 2282934). Conditions: HepG2 Attagene cis-factorial RARE DR5 reporter, mRNA; actives raise or lower the signal. The gist of the method:
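Endpoint fitted in both directions relative to DMSO as negative control. It reflects DR5 cis-element reporter mRNA induction in transiently transfected HepG2 cells, measured 24 h after dosing through RT-PCR and fluorescent capillary electrophoresis.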

Experiment [10] in a line: ATG_E_Box_CIS: Attagene CIS-FACTORIAL HepG2 Assay for human Enhancer Box (E-box) (AID 2282936). As to conditions: HepG2 E-box cis-reporter transcription, actives raise or lower the signal. The gist of the method:
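Endogenous transcription factor activity was sensed in human HepG2 liver cells through transfected cis-promoter reporter units. After 24 h of dosing, total RNA was reverse-transcribed and reporter cDNA resolved by capillary electrophoresis.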

Experiment [11] can be described thus: ATG_M_61_CIS: Attagene CIS-FACTORIAL HepG2 Assay for M61 Transcription Factor (Internal Marker) (AID 2282937). Conditions: HepG2 Attagene CIS-FACTORIAL M61 internal marker reporter; actives raise or lower the signal. The gist of the method: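 Cells were transfected with reporter units under cis-regulatory promoters, treated with chemicals for 24 h, then lysed for RNA. Reporter transcripts were quantified by RT-PCR and capillary electrophoresis, and activity was fitted bidirectionally against DMSO.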

Experiment [12] is described as follows: ATG_EGR_CIS: Attagene CIS-FACTORIAL HepG2 Assay for human Early Growth Response 1 (EGR1) (AID 2282938). As to conditions: HepG2 Attagene CIS-FACTORIAL EGR reporter mRNA; actives raise or lower the signal. An outline of the steps: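 Endogenous TF activity in HepG2 liver cells was gauged through cis-promoter reporter constructs transiently transfected. After 24 h dosing, reporter mRNA was quantified by RT-PCR and capillary electrophoresis, and curves fitted in both directions versus DMSO.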

Experiment [13] is described as follows: ATG_M_19_CIS: Attagene CIS-FACTORIAL HepG2 Assay for M19 Transcription Factor (Internal Marker) (AID 2282939). Conditions: HepG2 Attagene CIS-FACTORIAL M19 internal marker reporter; actives raise or lower the signal. An outline of the steps:
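Chemical-treated HepG2 (24 h) with MRTU constructs; reporter transcripts detected by fluorescent RT-PCR fragment analysis on capillary electrophoresis. Internal background marker, DMSO as baseline.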

A short description of experiment [14]: ATG_Ets_CIS: Attagene CIS-FACTORIAL HepG2 Assay for human Erythroblast Transformation Specific (ETS) (AID 2282941). Conditions: HepG2 ETS cis-reporter transcription, actives raise or lower the signal. The gist of the method: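 Multiplexed reporter transcript profiling: HepG2, 24 h treatment, total RNA to cDNA, PCR, 6-FAM labelling, HpaI cut, capillary electrophoresis. Gain- or loss-of-signal fitted against DMSO.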

Experiment [15] deals with Hepatocyte nuclear factor 3-beta (Homo sapiens) (UniProt Q9Y261). The experiment in a line: ATG_FoxA2_CIS: Attagene CIS-FACTORIAL HepG2 Assay for human Forkhead box A2 (FOXA2) (AID 2282942). As to conditions: HepG2 cis-reporter transcription factor activity, 24 h; actives raise or lower the signal. An outline of the steps:
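Endogenous transcription factor activity was read in HepG2 cells carrying transiently transfected cis-promoter reporter units. After 24 h dosing, reporter mRNA was quantified by RT-PCR and capillary electrophoresis, and values fitted bidirectionally versus DMSO.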

Experiment [16] can be described thus: ATG_FoxO_CIS: Attagene CIS-FACTORIAL HepG2 Assay for human Forkhead box O (FoxO) (AID 2282943). Conditions: HepG2 Attagene cis-reporter, FoxO element, mRNA; actives raise or lower the signal. The gist of the method:
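Values reflect reporter mRNA induction or loss in HepG2 cells 24 h post-dosing, fitted bidirectionally with DMSO as negative control and baseline. Detection used RT-PCR and fluorescence capillary electrophoresis.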

Experiment [17] in a line: ATG_GATA_CIS: Attagene CIS-FACTORIAL HepG2 Assay for human GATA Binding Protein (AID 2282944). As to conditions: HepG2 GATA cis-element reporter, Attagene multiplex mRNA; actives raise or lower the signal. The gist of the method:
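Transfected cis-reporter HepG2 cells were treated with chemicals for 24 hours. Total RNA was then converted to cDNA, amplified with reporter-specific primers and analysed by fluorescent capillary electrophoresis, using DMSO-treated wells as baseline.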

Experiment [18] in a line: ATG_GLI_CIS: Attagene CIS-FACTORIAL HepG2 Assay for human Zinc Finger Protein GLI1 (AID 2282945). As to conditions: HepG2, Attagene cis-factorial reporter mRNA, GLI element; actives raise or lower the signal. The gist of the method: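 HepG2 cells transiently transfected with cis-promoter multiplexed reporter units report endogenous transcription factor activity. After 24 h chemical exposure, reporter mRNA was quantified by RT-PCR, 6-FAM labelling, HpaI digestion and capillary electrophoresis, with bidirectional fitting against DMSO.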

Experiment [19] deals with Transcription factor E2F1 (Homo sapiens) (UniProt Q01094). The experiment can be described thus: ATG_E2F_CIS: Attagene CIS-FACTORIAL HepG2 Assay for human E2F Transcription Factor 1 (AID 2282935). As to conditions: HepG2 Attagene cis-reporter, E2F reporter RNA transcripts; actives raise or lower the signal. The gist of the method: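 First, HepG2 cells were transfected with reporter transcription units. Next, they were dosed for 24 h. Then RNA was isolated, converted to cDNA, PCR-amplified, FAM-labeled, HpaI-digested and analyzed by capillary electrophoresis.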
Chain of Transcription factor E2F1 (Homo sapiens) (Q01094 whole entry, looked up): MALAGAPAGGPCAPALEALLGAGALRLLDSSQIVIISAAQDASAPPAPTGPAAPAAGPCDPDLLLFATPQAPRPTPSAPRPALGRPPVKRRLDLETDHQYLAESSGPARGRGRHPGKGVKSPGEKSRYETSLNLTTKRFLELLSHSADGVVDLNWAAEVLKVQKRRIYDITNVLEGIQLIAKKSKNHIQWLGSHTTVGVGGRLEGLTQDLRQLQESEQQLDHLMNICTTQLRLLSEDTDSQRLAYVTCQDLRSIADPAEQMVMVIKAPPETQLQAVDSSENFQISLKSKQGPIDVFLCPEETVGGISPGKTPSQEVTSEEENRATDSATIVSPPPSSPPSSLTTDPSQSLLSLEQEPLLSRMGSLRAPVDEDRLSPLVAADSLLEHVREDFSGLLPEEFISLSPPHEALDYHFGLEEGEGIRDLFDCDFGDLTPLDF

Chain of CCAAT/enhancer-binding protein beta (Homo sapiens) (P17676 whole entry, looked up): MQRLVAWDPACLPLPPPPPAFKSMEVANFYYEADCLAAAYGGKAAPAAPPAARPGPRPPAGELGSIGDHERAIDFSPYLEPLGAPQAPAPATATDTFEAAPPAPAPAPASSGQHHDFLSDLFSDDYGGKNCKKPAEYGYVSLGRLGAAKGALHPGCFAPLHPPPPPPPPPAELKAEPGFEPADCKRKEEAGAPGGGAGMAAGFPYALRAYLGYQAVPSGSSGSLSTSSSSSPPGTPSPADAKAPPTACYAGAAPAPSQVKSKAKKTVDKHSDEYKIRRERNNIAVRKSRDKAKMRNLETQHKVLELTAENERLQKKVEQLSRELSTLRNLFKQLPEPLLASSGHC
Chain of Retinoic acid receptor alpha (Homo sapiens) (P10276 whole entry, looked up): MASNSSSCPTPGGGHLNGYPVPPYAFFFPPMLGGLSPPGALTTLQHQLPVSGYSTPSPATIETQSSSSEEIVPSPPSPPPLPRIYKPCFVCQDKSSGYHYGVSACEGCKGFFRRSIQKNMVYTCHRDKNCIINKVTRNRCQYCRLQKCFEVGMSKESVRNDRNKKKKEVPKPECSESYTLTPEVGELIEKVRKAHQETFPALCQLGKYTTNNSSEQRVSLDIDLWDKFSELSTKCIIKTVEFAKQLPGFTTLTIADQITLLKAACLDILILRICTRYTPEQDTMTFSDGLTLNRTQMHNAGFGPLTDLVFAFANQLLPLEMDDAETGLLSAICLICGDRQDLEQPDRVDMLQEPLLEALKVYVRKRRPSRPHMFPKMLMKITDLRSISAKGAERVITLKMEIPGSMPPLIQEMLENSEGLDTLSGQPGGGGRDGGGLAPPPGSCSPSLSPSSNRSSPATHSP
Chain of Hepatocyte nuclear factor 3-beta (Homo sapiens) (Q9Y261 whole entry, looked up): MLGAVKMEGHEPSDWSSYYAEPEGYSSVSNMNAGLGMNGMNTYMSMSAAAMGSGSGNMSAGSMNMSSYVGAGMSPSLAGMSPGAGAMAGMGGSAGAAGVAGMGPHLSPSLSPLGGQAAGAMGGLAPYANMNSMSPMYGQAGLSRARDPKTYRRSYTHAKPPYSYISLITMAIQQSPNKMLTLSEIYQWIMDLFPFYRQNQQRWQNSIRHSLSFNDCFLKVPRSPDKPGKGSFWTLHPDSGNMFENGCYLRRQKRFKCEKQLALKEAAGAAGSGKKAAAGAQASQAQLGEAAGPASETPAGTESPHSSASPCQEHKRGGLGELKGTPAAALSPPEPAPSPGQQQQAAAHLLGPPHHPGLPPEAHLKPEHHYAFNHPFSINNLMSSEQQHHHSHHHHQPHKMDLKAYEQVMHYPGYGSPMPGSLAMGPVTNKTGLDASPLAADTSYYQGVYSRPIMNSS
Chain of Aryl hydrocarbon receptor (Homo sapiens) (P35869 whole entry, looked up): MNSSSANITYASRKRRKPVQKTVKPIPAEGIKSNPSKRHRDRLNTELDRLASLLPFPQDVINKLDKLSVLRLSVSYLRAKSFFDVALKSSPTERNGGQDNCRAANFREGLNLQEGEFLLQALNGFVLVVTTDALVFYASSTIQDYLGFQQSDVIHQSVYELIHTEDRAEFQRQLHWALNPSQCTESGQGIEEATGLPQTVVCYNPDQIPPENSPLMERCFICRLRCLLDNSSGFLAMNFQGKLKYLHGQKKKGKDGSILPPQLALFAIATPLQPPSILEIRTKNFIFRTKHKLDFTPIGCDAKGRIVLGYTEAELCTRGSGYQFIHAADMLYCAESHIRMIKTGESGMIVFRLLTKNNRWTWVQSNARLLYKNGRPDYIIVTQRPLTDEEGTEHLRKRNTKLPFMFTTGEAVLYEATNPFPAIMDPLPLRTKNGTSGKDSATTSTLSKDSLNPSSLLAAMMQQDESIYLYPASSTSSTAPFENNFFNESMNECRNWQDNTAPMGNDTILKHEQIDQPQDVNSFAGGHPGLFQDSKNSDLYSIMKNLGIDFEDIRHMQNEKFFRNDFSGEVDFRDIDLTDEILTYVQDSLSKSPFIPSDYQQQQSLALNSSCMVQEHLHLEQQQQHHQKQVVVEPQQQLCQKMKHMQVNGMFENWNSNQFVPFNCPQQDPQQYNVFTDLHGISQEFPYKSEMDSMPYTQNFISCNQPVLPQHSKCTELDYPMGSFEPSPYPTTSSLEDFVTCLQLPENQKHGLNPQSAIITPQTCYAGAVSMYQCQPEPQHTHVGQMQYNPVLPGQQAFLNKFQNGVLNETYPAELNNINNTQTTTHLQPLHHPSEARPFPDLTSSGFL

On to `Cc1ccc(S(=O)(=O)Oc2ccc(N=Nc3ccc(-c4ccc(N=Nc5c(O)ccc6cc(S(=O)(=O)O)cc(S(=O)(=O)O)c56)c(C)c4)cc3C)cc2)cc1`, for which the outcome in [1], in [2], in experiment [3], in [4], in experiment [6] and in [7] was inactive. In addition, the molecule was classed as inactive in [9], in [10], in experiment [11], in experiment [12], in experiment [13] and in [14]. Further, the result in [15], in [16], in [17] and in experiment [18] was inactive. For the same molecule, the AC50 is 30.1 µM (active) in [5] and 7.56 µM (active) in experiment [8].
Regarding `CCO/C=C1\N=C(c2ccccc2)OC1=O`, the result in experiment [1], in experiment [2], in experiment [3], in experiment [4], in [5] and in experiment [6] was inactive. The molecule was classed as inactive in [7], in [8], in experiment [9], in experiment [10], in experiment [11] and in experiment [12]. For the same molecule, the result in experiment [13], in [14], in [15], in experiment [16], in [17] and in experiment [18] was inactive.
Consider `CC1=C(Br)C(=O)C(Br)=C/C1=C(/c1ccccc1S(=O)(=O)O)c1cc(Br)c(O)c(Br)c1C`, for which the molecule was classed as inactive in experiment [1], in experiment [2], in [3], in [4], in experiment [6] and in experiment [7]. Also, the call in experiment [8], in experiment [9], in [10], in [11], in experiment [13] and in [14] was inactive. Moreover, the call in experiment [15], in [16], in [17] and in experiment [18] was inactive. Also, the AC50 in experiment [5] is 51.1 µM (active).
Consider `CC=CC=CCOC(=O)C(C)C`, for which the molecule was called inactive in experiment [1], in [2], in experiment [3], in [5], in [7] and in experiment [9]. Also, the result in experiment [19], in [10], in experiment [11], in experiment [12], in experiment [13] and in experiment [14] was inactive. Further, the outcome in experiment [15], in experiment [16], in [17] and in experiment [18] was inactive. In addition, the AC50 was 130 µM (active) in [4] and 100 µM (active) in experiment [6].
`Cc1c(C2(c3cc(Br)c(O)c(Br)c3C)OS(=O)(=O)c3ccccc32)cc(Br)c(O)c1Br`: the molecule was called inactive in experiment [1], in experiment [2], in experiment [3], in [4], in experiment [6] and in experiment [7]. Besides, the call in [8], in experiment [9], in [10], in experiment [11], in [12] and in experiment [13] was inactive. Also, the call in experiment [14], in [15], in [16], in experiment [17] and in [18] was inactive. In addition, the AC50 in experiment [5] is 32.5 µM (active).
As for `CC1(C)C(=O)N(Cl)C(=O)N1Br`, the call in experiment [1], in experiment [2], in experiment [3], in experiment [4], in experiment [5] and in experiment [6] was inactive. Further, the molecule was called inactive in experiment [7], in experiment [8], in experiment [9], in experiment [10], in experiment [11] and in [12]. Besides, the call in [13], in experiment [14], in experiment [15], in experiment [16], in experiment [17] and in experiment [18] was inactive.
As for `CC1(C)COCN1`, the outcome in experiment [1], in experiment [2], in experiment [3], in experiment [4], in experiment [5] and in experiment [6] was inactive. In addition, the molecule was called inactive in experiment [7], in [8], in [9], in experiment [10], in experiment [11] and in experiment [12]. For the same molecule, the result in experiment [13], in experiment [14], in experiment [15], in [16], in [17] and in experiment [18] was inactive.
As to `CC(=O)CC(=O)Nc1ccc(C)cc1C`, the result in experiment [1], in experiment [2], in experiment [3], in experiment [4], in experiment [5] and in [6] was inactive. The outcome in [7], in [8], in [9], in experiment [10], in experiment [11] and in [12] was inactive. In addition, the molecule was called inactive in experiment [13], in experiment [14], in [15], in experiment [16], in experiment [17] and in experiment [18].
